From PubChem BioAssay (NCI)
The panel holds about 83,000 compounds, 20% with a hit somewhere; the sample as a whole holds those more often.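 Step 1: grow cells in 96-well plates. Step 2: add test compound at a single concentration. Step 3: incubate 48 h. Step 4: record percent growth.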 The source made the active and inactive calls. How the source made its calls: active means growth percent below 10; inactive means the rest.

How the values were obtained:
Test in all cases: NCI-60 one-dose screen, 48 h (100 = growth as untreated, 0 = no growth, -100 = all killed)
Settings in all cases: 10 µM unless noted
NCI-H23 lung = system: NCI-H23 lung
NCI-H226 lung = system: NCI-H226 lung
NCI-H322M lung = system: NCI-H322M lung
HOP-62 NSCLC = system: HOP-62 NSCLC
HOP-92 NSCLC = system: HOP-92 NSCLC
NCI-H522 lung = system: NCI-H522 lung
A549/ATCC NSCLC = system: A549/ATCC NSCLC
786-0 renal = system: 786-0 renal
COLO 205 colon = system: COLO 205 colon
DU-145 prostate = system: DU-145 prostate
K-562 leukemia = system: K-562 leukemia
MALME-3M melanoma = system: MALME-3M melanoma
MDA-MB-231 breast = system: MDA-MB-231 breast
RXF 393 renal = system: RXF 393 renal
SF-268 CNS = system: SF-268 CNS
SF-295 CNS = system: SF-295 CNS
SF-539 CNS = system: SF-539 CNS
UACC-257 melanoma = system: UACC-257 melanoma
M14 melanoma = system: M14 melanoma

Measured: growth

Oc1c(I)cc(I)cc1CNCCCN(Cc1ccccn1)Cc1ccccn1
active: NCI-H23 lung -37% | NCI-H226 lung -78.4% | NCI-H322M lung -75.3% | HOP-62 NSCLC -52.7% | HOP-92 NSCLC -76.1% | NCI-H522 lung -56.4% | A549/ATCC NSCLC -51.8% | 786-0 renal -95.4% | COLO 205 colon -34.2% | DU-145 prostate -45.8% | K-562 leukemia 5.96% | MALME-3M melanoma -73.2% | MDA-MB-231 breast -66.2% | RXF 393 renal -86.6% | SF-268 CNS -27.3% | SF-295 CNS -83.6% | SF-539 CNS -88.3% | UACC-257 melanoma -41.5% | M14 melanoma -72%

CCCCNC(=O)Oc1ccc(/C(=C(\C)c2ccc(Cl)cc2)c2ccc(OCCN3CCCCC3)cc2)cc1
inactive: NCI-H23 lung 78.8% | NCI-H226 lung 99.1% | NCI-H322M lung 94.8% | HOP-62 NSCLC 78.6% | HOP-92 NSCLC 64.5% | NCI-H522 lung 85.2% | A549/ATCC NSCLC 63.8% | 786-0 renal 63.2% | COLO 205 colon 69.2% | DU-145 prostate 90.4% | K-562 leukemia 21.6% | MALME-3M melanoma 81.7% | MDA-MB-231 breast 94% | RXF 393 renal 79.5% | SF-268 CNS 76.1% | SF-295 CNS 91.7% | SF-539 CNS 71.7% | UACC-257 melanoma 35.5% | M14 melanoma 68.2%

CN1CCN(c2ccc(-c3ccc4ncc(C#N)c(Nc5ccc(F)c(Cl)c5)c4c3)cn2)CC1
inactive: NCI-H23 lung 79% | NCI-H226 lung 84.2% | NCI-H322M lung 16.8% | HOP-62 NSCLC 68.7% | HOP-92 NSCLC 57.9% | NCI-H522 lung 39.1% | A549/ATCC NSCLC 51.3% | 786-0 renal 52.9% | COLO 205 colon 57.1% | DU-145 prostate 27.5% | K-562 leukemia 17.3% | MALME-3M melanoma 27.9% | MDA-MB-231 breast 77.2% | RXF 393 renal 27.3% | SF-268 CNS 47.7% | SF-295 CNS 71.5% | SF-539 CNS 60.2% | UACC-257 melanoma 34% | M14 melanoma 30.5%

COc1cc(C(=O)/C=C/c2ccc(OCCCCCC[P+](c3ccccc3)(c3ccccc3)c3ccccc3)cc2)cc(OC)c1OC
active: NCI-H23 lung -63% | NCI-H226 lung -29.2% | NCI-H322M lung -23.1% | HOP-62 NSCLC -62.2% | NCI-H522 lung -70.4% | A549/ATCC NSCLC -1.89% | 786-0 renal -92.4% | COLO 205 colon -95.3% | DU-145 prostate -1.64% | K-562 leukemia 0.54% | MALME-3M melanoma -37.9% | MDA-MB-231 breast -15.1% | RXF 393 renal -47.3% | SF-268 CNS -6.6% | SF-295 CNS -23.4% | SF-539 CNS -86.2% | UACC-257 melanoma -21.4% | M14 melanoma -55.8%

COC1=C(C)C(=O)c2c(c(CCCl)c3n2CCC3O)C1=O (stereo not drawn)
inactive: K-562 leukemia 22%
active: NCI-H23 lung -16.8% | NCI-H226 lung -30.8% | NCI-H322M lung -4.2% | HOP-62 NSCLC -11.2% | NCI-H522 lung -46.1% | A549/ATCC NSCLC 4.42% | 786-0 renal -21% | COLO 205 colon -59.2% | DU-145 prostate 1.19% | MALME-3M melanoma -55.7% | RXF 393 renal -53.7% | SF-268 CNS 9.6% | SF-295 CNS -12% | SF-539 CNS -28.8% | UACC-257 melanoma -44.8% | M14 melanoma -14.3%

O=S(=O)(NCCCNc1cc(-c2c(-c3cccc(O)c3)nc3sccn23)ccn1)c1cccc2ccccc12
inactive: NCI-H23 lung 39.8% | NCI-H226 lung 41.1% | NCI-H322M lung 78.8% | HOP-62 NSCLC 67.2% | HOP-92 NSCLC 97.3% | NCI-H522 lung 51.2% | A549/ATCC NSCLC 58.9% | 786-0 renal 51.2% | COLO 205 colon 35.5% | DU-145 prostate 42.4% | K-562 leukemia 21.3% | MALME-3M melanoma 48.4% | MDA-MB-231 breast 72.2% | RXF 393 renal 41.1% | SF-268 CNS 41.5% | SF-295 CNS 34.3% | SF-539 CNS 72.2% | UACC-257 melanoma 61.2% | M14 melanoma 45.4%

N#C/C(=C\c1ccc(F)cc1)n1nc2cccc(F)c2n1
inactive: NCI-H23 lung 56.7% | NCI-H226 lung 97.6% | NCI-H322M lung 76.2% | HOP-62 NSCLC 76.3% | A549/ATCC NSCLC 78.7% | 786-0 renal 67.3% | COLO 205 colon 67.1% | DU-145 prostate 37.6% | K-562 leukemia 13.3% | MALME-3M melanoma 52.9% | MDA-MB-231 breast 49% | RXF 393 renal 12.8% | SF-268 CNS 71.4% | SF-295 CNS 76.1% | UACC-257 melanoma 61% | M14 melanoma 25.8%
active: HOP-92 NSCLC 6.85% | NCI-H522 lung 8.28% | SF-539 CNS 7.78%

O=[N+]([O-])c1ccccc1NCSc1ccc(Cl)cc1
inactive: NCI-H23 lung 91.2% | NCI-H226 lung 91% | NCI-H322M lung 98.1% | HOP-62 NSCLC 124% | HOP-92 NSCLC 78.3% | NCI-H522 lung 90.7% | A549/ATCC NSCLC 91.3% | 786-0 renal 87.6% | COLO 205 colon 116% | DU-145 prostate 102% | K-562 leukemia 93.1% | MALME-3M melanoma 87.5% | MDA-MB-231 breast 90% | RXF 393 renal 88.9% | SF-268 CNS 84.2% | SF-295 CNS 77.4% | SF-539 CNS 107% | UACC-257 melanoma 95.8% | M14 melanoma 102%

COc1ccc(-c2[nH]c3ccc(OC)cc3c2/C=C(\C#N)S(=O)(=O)c2ccccc2)cc1
inactive: NCI-H23 lung 24.9% | NCI-H226 lung 72.3% | NCI-H322M lung 53.5% | HOP-62 NSCLC 69.1% | NCI-H522 lung 34.5% | A549/ATCC NSCLC 23.5% | 786-0 renal 27.8% | DU-145 prostate 17.3% | K-562 leukemia 19.8% | MALME-3M melanoma 61.3% | MDA-MB-231 breast 14.9% | SF-268 CNS 33.8% | SF-295 CNS 10.6% | UACC-257 melanoma 81.7% | M14 melanoma 25.3%
active: COLO 205 colon -43.4% | RXF 393 renal -7.82% | SF-539 CNS -37.8%

O=CN1N=C(c2ccc(Nc3ccnc4cc(Cl)ccc34)cc2)CC1c1ccccc1 (stereo not drawn)
inactive: NCI-H23 lung 48% | NCI-H226 lung 65.3% | NCI-H322M lung 81.3% | HOP-62 NSCLC 49.8% | HOP-92 NSCLC 16.3% | A549/ATCC NSCLC 37.6% | 786-0 renal 31.4% | COLO 205 colon 55.2% | DU-145 prostate 35.8% | K-562 leukemia 11.8% | MALME-3M melanoma 24.7% | MDA-MB-231 breast 32.9% | RXF 393 renal 31.4% | SF-268 CNS 37.4% | SF-295 CNS 17.4% | SF-539 CNS 25.9% | UACC-257 melanoma 63.3% | M14 melanoma 25.6%
active: NCI-H522 lung 2.53%

CCCCOc1ccc(/C=N/NC(N)=S)cc1
inactive: NCI-H23 lung 87.6% | NCI-H226 lung 68.9% | NCI-H322M lung 94.9% | HOP-62 NSCLC 116% | HOP-92 NSCLC 68.2% | A549/ATCC NSCLC 91.4% | 786-0 renal 68.3% | COLO 205 colon 85% | DU-145 prostate 95.6% | K-562 leukemia 65% | MALME-3M melanoma 90.2% | MDA-MB-231 breast 55.7% | RXF 393 renal 85.7% | SF-268 CNS 88.7% | SF-295 CNS 96.9% | SF-539 CNS 78.9% | UACC-257 melanoma 78.4% | M14 melanoma 78%
active: NCI-H522 lung 8.46%

COc1ccc(/C=C(\C#N)n2nnc3c(F)cccc32)cc1
inactive: NCI-H23 lung 18% | NCI-H226 lung 45% | NCI-H322M lung 37.9% | HOP-62 NSCLC 28.7% | HOP-92 NSCLC 21.4% | NCI-H522 lung 11.6% | A549/ATCC NSCLC 35.6% | 786-0 renal 15.9% | K-562 leukemia 12.1% | MALME-3M melanoma 36.8% | MDA-MB-231 breast 21% | SF-268 CNS 39.7% | UACC-257 melanoma 62.6%
active: COLO 205 colon -6.97% | DU-145 prostate 2.45% | RXF 393 renal -21.3% | SF-295 CNS 5.51% | SF-539 CNS -27.4% | M14 melanoma -16.2%

Clc1ccc(C(/C=C/c2sc(Cl)nc2Cl)=N/Nc2cc(Cl)cc(Cl)c2)cc1
inactive: NCI-H23 lung 92.2% | NCI-H226 lung 90.1% | NCI-H322M lung 99.9% | HOP-62 NSCLC 99.1% | HOP-92 NSCLC 93% | NCI-H522 lung 90.8% | A549/ATCC NSCLC 103% | 786-0 renal 106% | COLO 205 colon 118% | DU-145 prostate 112% | K-562 leukemia 94.6% | MALME-3M melanoma 103% | MDA-MB-231 breast 103% | RXF 393 renal 110% | SF-268 CNS 99.4% | SF-295 CNS 104% | SF-539 CNS 106% | UACC-257 melanoma 99.1% | M14 melanoma 107%

CCCCn1c(=O)c(-c2cc(-c3ccc(Cl)cc3)nc(-c3ccc(Cl)cc3)c2)cc2ccc(Cl)cc21
inactive: NCI-H23 lung 97.8% | NCI-H226 lung 98.5% | NCI-H322M lung 98.4% | HOP-62 NSCLC 97.5% | HOP-92 NSCLC 88.3% | NCI-H522 lung 98.4% | A549/ATCC NSCLC 105% | 786-0 renal 103% | COLO 205 colon 105% | DU-145 prostate 108% | K-562 leukemia 97.8% | MALME-3M melanoma 98.5% | MDA-MB-231 breast 96.5% | RXF 393 renal 103% | SF-268 CNS 94.2% | SF-295 CNS 100% | SF-539 CNS 96.1% | UACC-257 melanoma 101% | M14 melanoma 107%

COc1cc(C(=O)c2cnc(-c3cccc4[nH]ccc34)[nH]2)cc(OC)c1OC
active: NCI-H522 lung -7.75% | 786-0 renal 6.82% | COLO 205 colon -36.9% | DU-145 prostate 2.85% | K-562 leukemia 8.88% | MDA-MB-231 breast -3.5% | SF-539 CNS 1.12% | M14 melanoma -6.97%
inactive: NCI-H23 lung 26.4% | NCI-H226 lung 45.7% | NCI-H322M lung 35.3% | HOP-62 NSCLC 33.8% | A549/ATCC NSCLC 24.5% | MALME-3M melanoma 60.8% | RXF 393 renal 66.7% | SF-268 CNS 24.5% | SF-295 CNS 21.6% | UACC-257 melanoma 85%

COC1=C(C)C(=O)c2c(c(CCCl)c3n2CCC3OC(C)=O)C1=O (stereo not drawn)
active: NCI-H23 lung -12% | NCI-H226 lung -14.9% | NCI-H322M lung -14.8% | HOP-62 NSCLC -22.4% | NCI-H522 lung -56.9% | A549/ATCC NSCLC 1.27% | 786-0 renal -32.4% | COLO 205 colon -60% | DU-145 prostate -9.56% | MALME-3M melanoma -64.3% | RXF 393 renal -54.3% | SF-295 CNS -11.7% | SF-539 CNS -41.7% | UACC-257 melanoma -50.2% | M14 melanoma -46.3%
inactive: HOP-92 NSCLC 56.4% | K-562 leukemia 12.7% | SF-268 CNS 10.4%
